Experimental data reported in PubChem BioAssay AID1159580 (chemical genetic matrix, 2015).
Several values for one entry are separate records, joined by “and”; a condition that tells them apart may be missing. Identical values can stand only once. Among all 5,500 compounds or so, about 2,000 (36%) were called active. Roughly 18% stayed inconclusive and do not appear here. Rule as the data show it: active = normalized growth mostly below about 0.91 (no sharp cut-off); inconclusive = no clear call, values can overlap the other calls; inactive = mostly above about 0.92. The list shows a part of the results.

Test: chemical genetic growth profiling, strain panel (AID 1159580);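 also: tested at 20 µM; growth read once vehicle control cultures reached saturation at 30 °C; 1 = growth at the plate median or of vehicle wells; lower values mean less growth of the strain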
Conditions: S. cerevisiae deletion strains, growth OD

Measured: normalized growth

CCCC(=O)O[C@]1(C(=O)CO)CCC2[C@@H]3CCC4=CC(=O)CC[C@]4(C)C3[C@@H](O)C[C@@]21C (stereo not given in full)
inactive: locus YAL013W, strain DEP1, active compounds read low 1.01 | locus YAL021C, strain ccr4, active compounds read low 0.997 | locus YAL026C, strain drs2, active compounds read low 1.02 | locus YAL030W, strain snc1, active compounds read low 1 | locus YBL061C, strain skt5, active compounds read low 1 | locus YBR009C, strain hhf1, active compounds read low 1 | locus YBR021W, strain FUR4, active compounds read low 1.02 | locus YBR023C, strain chs3, active compounds read low 1 | locus YBR171W, strain sec66, active compounds read low 1.01 | locus YBR229C, strain ROT2, active compounds read low 1.02 | locus YBR231C, strain swc5, active compounds read low 1 | locus YBR279W, strain paf1, active compounds read low 0.996 | locus YCL011C, strain gbp2, active compounds read low 1.01 | locus YCL016C, strain dcc1, active compounds read low 1.01 | locus YCL029C, strain bik1, active compounds read low 0.983 | locus YCL061C, strain MRC1, active compounds read low 1 | locus YCL069W, strain vba3, active compounds read low 1 | locus YCR088W, strain abp1, active compounds read low 1.01 | locus YDL005C, strain med2, active compounds read low 1.01 | locus YDL035C, strain GPR1, active compounds read low 0.997 | locus YDL040C, strain nat1, active compounds read low 1.01 | locus YDL074C, strain BRE1, active compounds read low 1.01 | locus YDL101C, strain DUN1, active compounds read low 1.01 | locus YDL134C, strain PPH21, active compounds read low 1.01 | locus YDL185W, strain tfp1, active compounds read low 0.965 | locus YDL192W, strain arf1, active compounds read low 0.98 | locus YDR001C, strain nth1, active compounds read low 1.01 | locus YDR069C, strain doa4, active compounds read low 1.01 | locus YDR101C, strain arx1, active compounds read low 1.01 | locus YDR137W, strain rgp1, active compounds read low 1.01 | locus YDR150W, strain NUM1, active compounds read low 1.01 | locus YDR159W, strain sac3, active compounds read low 0.998 | locus YDR162C, strain NBP2, active compounds read low 0.991 | locus YDR195W, strain ref2 0.99 | locus YDR297W, strain sur2, active compounds read low 1.01 | locus YDR318W, strain mcm21, active compounds read low 1 | locus YDR334W, strain swr1, active compounds read low 1.02 | locus YDR335W, strain msn5, active compounds read low 1 | locus YDR388W, active compounds read low 0.976 | locus YDR392W, strain spt3, active compounds read low 1.01 | locus YDR502C, strain sam2, active compounds read low 0.981 | locus YEL003W, strain gim4, active compounds read low 1.01 | locus YEL037C, strain rad23, active compounds read low 1 | locus YEL061C, strain CIN8 (second series), active compounds read low 1.01 | locus YEL061C, strain CIN8, active compounds read low 1 | locus YER015W, strain faa2, active compounds read low 1.01 | locus YER016W, strain bim1, active compounds read low 1.01 | locus YER110C, active compounds read low 0.946 | locus YER111C, strain swi4, active compounds read low 1.01 | locus YER155C, strain BEM2 (second series), active compounds read low 1.01 | locus YER155C, strain BEM2, active compounds read low 1.02 | locus YER167W, strain BCK2, active compounds read low 1.01 | locus YFR010W, strain ubp6, active compounds read low 1.01 | locus YGL078C, strain dbp3, active compounds read low 0.978 | locus YGL086W, strain mad1, active compounds read low 0.99 | locus YGL167C, strain pmr1, active compounds read low 1.01 | locus YGL173C, strain kem1, active compounds read low 1 | locus YGL227W, strain vid30, active compounds read low 1.02 | locus YGL240W, strain doc1, active compounds read low 1.01 | locus YGL248W, strain PDE1, active compounds read low 1.02 | locus YGL253W, strain hxk2, active compounds read low 1.01 | locus YGR135W, strain pre9, active compounds read low 0.939 | locus YGR229C, strain SMI1, active compounds read low 0.987 | locus YGR252W, strain gcn5, active compounds read low 0.94 | locus YHR013C, strain ard1, active compounds read low 1.01 | locus YHR027C, strain rpn1, active compounds read low 1 | locus YHR030C, strain SLT2, active compounds read low 1.01 and 1.04 | locus YHR079C, strain IRE1 (second series), active compounds read low 0.997 | locus YHR079C, strain IRE1, active compounds read low 1.05 | locus YHR094C, strain hxt1, active compounds read low 0.984 | locus YHR129C, strain ARP1, active compounds read low 1.01 | locus YHR142W, strain chs7, active compounds read low 1.02 | locus YHR200W, strain rpn10, active compounds read low 0.994 | locus YIL066C, strain RNR3, active compounds read low 1.02 | locus YIL073C, strain SPO22, active compounds read low 0.867 | locus YIL125W, strain kgd1, active compounds read low 0.994 | locus YIR030C, strain dcg1, active compounds read low 0.994 | locus YJL092W, strain hpr5, active compounds read low 1.01 | locus YJL095W, strain BCK1 (second series), active compounds read low 1 | locus YJL095W, strain BCK1, active compounds read low 1.01 and 1.05 | locus YJL115W, strain asf1, active compounds read low 1.02 | locus YJL129C, strain trk1, active compounds read low 1.01 | locus YJL134W, strain LCB3, active compounds read low 1.01 | locus YJL154C, strain vps35, active compounds read low 1.01 | locus YJL164C, strain tpk1, active compounds read low 1.01 | locus YJL166W, strain qcr8, active compounds read low 1.01 | locus YJL168C, strain set2, active compounds read low 0.976 | locus YJL187C, strain SWE1 (second series), active compounds read low 1.01 | locus YJL187C, strain SWE1, active compounds read low 1 | locus YJR043C, strain POL32, active compounds read low 0.992
